Source: PubChem BioAssay
A selection: hits, their analogues and other compounds. The true share with any hit is near 14%.
FBPA Giardia inh: inhibitors of Giardia lamblia fructose-1,6-bisphosphate aldolase. purified Giardia FBPA. hit rate 0.71% among 290,000. Potency, µM (top dose mostly 59.6 µM), for inactives: at the highest dose activity, negative = inhibition, usual class: inhibitors; further: potency means the concentration at half of the fitted maximal effect; on the % scale 0 is the no-effect control and ±100 the full control effect; nearly all actives have a fitted effect of over 55% in size
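40 nM FBPA preincubated 10 min at RT with compound (up to 57.5 uM final), then substrate plus GAPDH/TPI/NAD/arsenate coupling and diaphorase/resazurin added. Fluorescence read after 20 min at RT, 525/598 nm.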
Shiga inhibitor: blocks Shiga toxin action in Vero cells | hit rate 9.2% among 290,000 | inhibition, % at 38.7 µM | AID 2315 | Vero cells, Shiga toxin protein synthesis inhibition reporter; in the data active means inhibition mostly above about 28%, no sharp cut-off; inactive means mostly below about 43%; further: 0% is about no effect
LmPK inh: LmPK (Leishmania mexicana) enzyme inhibition; Q27686; purified LmPK, Kinase-Glo ATP luminescence, 1 h; Potency, µM (highest dose often 57.5 µM), without a hit: at the highest dose activity change, negative = inhibition, actives largely listed as inhibitors; hit rate 0.37% among 290,000; further: potency means the concentration at half of the fitted maximal effect; on the % scale 0 is the no-effect control and ±100 the full control effect
Target sequence (Q27686 whole entry, looked up): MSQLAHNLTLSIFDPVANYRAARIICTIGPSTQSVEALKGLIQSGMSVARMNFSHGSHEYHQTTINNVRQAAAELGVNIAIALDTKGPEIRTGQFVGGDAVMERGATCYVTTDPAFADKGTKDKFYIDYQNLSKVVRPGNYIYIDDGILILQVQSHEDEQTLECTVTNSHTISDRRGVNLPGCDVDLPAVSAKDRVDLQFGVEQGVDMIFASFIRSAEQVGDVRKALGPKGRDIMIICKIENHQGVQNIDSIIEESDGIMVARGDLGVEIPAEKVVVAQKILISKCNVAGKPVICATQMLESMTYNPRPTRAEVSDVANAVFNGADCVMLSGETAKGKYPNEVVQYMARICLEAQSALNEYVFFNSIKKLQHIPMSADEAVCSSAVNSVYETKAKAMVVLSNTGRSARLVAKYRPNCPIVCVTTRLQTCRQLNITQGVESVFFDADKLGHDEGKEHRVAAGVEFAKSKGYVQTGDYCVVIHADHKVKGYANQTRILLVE
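In 50 mM imidazole pH 7.2 with 7 mM MgCl2, LmPK (0.1 nM) turned over PEP (0.5 mM) and ADP (0.1 mM) for 1 h at room temperature. Luciferase read-out of ATP.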
Cycloheximide cs: counter-screen hit for Shiga toxin inhibitors, cycloheximide. cell reporter, cycloheximide protein synthesis inhibition counterscreen. max response, %. hit rate 12% among 300,000; in the data active means max response mostly above about 13%, no sharp cut-off; inactive means mostly below about 14%; further: read at 38.3 µM for the half of the compounds with a filed dose; 0% is about no effect
NS1 function inh: blocks influenza NS1 protein function; Potency, µM (highest dose often 46.1 µM), for the others: at the top dose activity, positive = more growth; hit rate 0.4% among 270,000; AID 2326; calls by dose curve; further: potency means the concentration at half of the fitted maximal effect; actives are rising curves; nearly all actives have a fitted effect of over 50% in size
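OD600 was taken as the measure of yeast growth restored by compound in an NS1-expressing S. cerevisiae strain. Cells had been washed out of glucose medium and diluted 1:100 into galactose -URA medium, pH 6.0.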
An asterisk follows results filed as active; [ ] = another dose, or the depositor's remark. Unless noted, the call rests on the fitted dose curve; in most records, active means well fitted curve in the direction sought with a large enough effect; inconclusive means small, poorly fitted or top-dose-only effect, or another doubt; inactive means no such curve, though single readings can be large; an effect the other way counts as inactive or inconclusive.

What do the screens show for `CCOC(=O)c1cc(CC)sc1NC(=O)c1cccc(N2C(=O)CCC2=O)c1`?
FBPA Giardia inh: -1%; Shiga inhibitor: -12; LmPK inh: 1%; Cycloheximide cs: -6; NS1 function inh: -31%

Results for CCOc1ccc(C(CC(=O)O)NC(=O)C(Sc2ccccc2)c2ccccc2)cc1 (stereo unspecified) ?
FBPA Giardia inh: 23%; Shiga inhibitor: 0; LmPK inh: 0%[11.5 µM]; Cycloheximide cs: -6

What do the screens show for `C/C(=N\NC(=O)C1(C)CC1(Br)Br)c1cccc(NC(=O)c2ccc(C)o2)c1` (stereo unspecified)?
Shiga inhibitor: 52*; LmPK inh: 4%; Cycloheximide cs: 28*; NS1 function inh: -34%

Results for Cc1ccc(NC(=O)Nc2cccnc2)cc1NC(=O)Nc1cccnc1 ?
FBPA Giardia inh: 0%; Shiga inhibitor: 64; LmPK inh: 2%; Cycloheximide cs: 24*; NS1 function inh: 1%

Results for O=C1CN(C(=O)c2ccc3nc(Cc4cccc(Cl)c4)oc3c2)CCN1 ?
Shiga inhibitor: -15; LmPK inh: -8%; Cycloheximide cs: -1; NS1 function inh: 6%

Results for Cc1nn(-c2nc3ccccc3s2)c(N)c1Sc1ccc(F)cc1 ?
FBPA Giardia inh: 3%; Shiga inhibitor: 48*; LmPK inh: -1%; Cycloheximide cs: 20*; NS1 function inh: -3%

How did COc1cc(C(=O)N/N=C/c2cn(Cc3ccccc3)c3ccccc23)ccc1O do in these assays?
FBPA Giardia inh: -9%; Shiga inhibitor: 24; LmPK inh: 5%; Cycloheximide cs: 14; NS1 function inh: 14%

Results for COc1ccc(COC(=O)c2c(C)nn(-c3ccccc3)c2Cl)cc1 ?
FBPA Giardia inh: -10%; Shiga inhibitor: 39*; LmPK inh: -10%; Cycloheximide cs: 22*; NS1 function inh: -6%

What do the screens show for `O=C(Nc1cccc(Cl)c1)Nc1cccc(C(=O)O)c1`?
FBPA Giardia inh: 13%; Shiga inhibitor: 76*; LmPK inh: 0%; Cycloheximide cs: 35*; NS1 function inh: 2%

How did C(=C\c1nccc2c1[nH]c1ccccc12)/c1ccccc1 do in these assays?
FBPA Giardia inh: -17%; Shiga inhibitor: 85*; LmPK inh: 5%; Cycloheximide cs: 33*; NS1 function inh: -43%

Results for Cc1ccc(SCC(=O)Nc2ccc(N3CCN(C)CC3)c(F)c2)c(C)c1 ?
FBPA Giardia inh: 2%; Shiga inhibitor: 37; LmPK inh: 0%; Cycloheximide cs: 24*; NS1 function inh: 9%

Results for Cc1ccc(C(=O)CSc2cnc3ccccc3n2)cc1C ?
FBPA Giardia inh: 4%; Shiga inhibitor: 70*; LmPK inh: -3%; Cycloheximide cs: 63*; NS1 function inh: 10%

What do the screens show for `CCOC(=O)C1=C(C)NC2=C(C(=O)CCC2)C1c1cc(OC)ccc1OC` (stereo unspecified)?
FBPA Giardia inh: -13%; Shiga inhibitor: -14; LmPK inh: 0%; Cycloheximide cs: 0; NS1 function inh: 0%

Results for Cc1ccc2oc(C(=O)NCC3CCOCC3)c(C)c2c1 ?
Shiga inhibitor: 59*; LmPK inh: -2%; Cycloheximide cs: 21; NS1 function inh: -2%

What do the screens show for `Brc1ccc(-c2ncc3ccccn23)cc1`?
FBPA Giardia inh: -10%; Shiga inhibitor: 88*; LmPK inh: -2%; Cycloheximide cs: 60*; NS1 function inh: -74%

How did COc1ccc(NC(=O)N2CCC3(CC2)CCN(C(=O)c2cc(C(F)(F)F)cc(C(F)(F)F)c2)CC3)cc1 do in these assays?
FBPA Giardia inh: -5%

What do the screens show for `CCOc1cccc(-c2c(C(=O)N/N=C(\C)c3cccnc3)nnn2-c2nonc2N)c1`?
Shiga inhibitor: -17; LmPK inh: -7%; Cycloheximide cs: -8; NS1 function inh: 7%

Results for Cc1ccc(OCC(O)Cn2c(N3CCCCC3)nc3c2c(=O)[nH]c(=O)n3C)cc1C (stereo unspecified) ?
FBPA Giardia inh: 4%; Shiga inhibitor: -1; LmPK inh: 7%; Cycloheximide cs: -2; NS1 function inh: 10%

Results for CCC(C)c1ccc(N(CC(=O)NC(C)(C)C)C(=O)CNC(=O)c2cccs2)cc1 (stereo unspecified) ?
FBPA Giardia inh: 15%; Shiga inhibitor: 10; LmPK inh: 2%; Cycloheximide cs: 4; NS1 function inh: 9%

What do the screens show for `O=C(Nc1ccc(F)cc1)c1cc2cc(Cl)ccc2[nH]1`?
FBPA Giardia inh: 6%; Shiga inhibitor: 32*; LmPK inh: -4%; Cycloheximide cs: 16*; NS1 function inh: -5%

What do the screens show for `Cc1cc(/C=C2/C(=O)NN(c3ccccc3)C2=O)c(C)n1-c1ccc(O)cc1`?
FBPA Giardia inh: -1%; Shiga inhibitor: 13; LmPK inh: 1%; Cycloheximide cs: 18; NS1 function inh: 29%

How did Cc1cccnc1NC(=O)CCc1c[nH]c2ccccc12 do in these assays?
Shiga inhibitor: 10; LmPK inh: -1%; Cycloheximide cs: 4; NS1 function inh: 6%

How did CCO/N=C(\N)c1[nH]ncc1Br do in these assays?
FBPA Giardia inh: 2%; Shiga inhibitor: -3; LmPK inh: 3%; Cycloheximide cs: 6; NS1 function inh: 0%

What do the screens show for `Cc1ccc(/C=N/NC(=O)c2ccccn2)s1`?
FBPA Giardia inh: -1%; Shiga inhibitor: 44*; LmPK inh: -28%; Cycloheximide cs: 49*; NS1 function inh: 13%

How did CC(=O)c1ccc(NC(=O)CSc2nc(N)c3cc4c(nc3n2)CCCC4)cc1 do in these assays?
FBPA Giardia inh: 5%; Shiga inhibitor: 66*; LmPK inh: -3%; Cycloheximide cs: 37*; NS1 function inh: inconclusive

How did C=CCNC(=S)N1CCN(c2cccc(C(F)(F)F)c2)CC1 do in these assays?
FBPA Giardia inh: -4%; Shiga inhibitor: -19; LmPK inh: 3%; Cycloheximide cs: 46*; NS1 function inh: -19%

Results for COc1ccc2[nH]c(=O)c(CNc3ccc(C)cc3C)cc2c1 ?
FBPA Giardia inh: inconclusive; Shiga inhibitor: 70*; LmPK inh: 11%; Cycloheximide cs: 30*; NS1 function inh: 2%

How did Cc1csc2c(=O)n3c(nc12)CCCCC3 do in these assays?
FBPA Giardia inh: 11%; Shiga inhibitor: -8; LmPK inh: -1%; Cycloheximide cs: 1; NS1 function inh: -8%

What do the screens show for `Cc1ccc(O)c(NC(=S)NC(=O)/C=C/c2ccccc2)c1`?
FBPA Giardia inh: 11%; Shiga inhibitor: 7; LmPK inh: 0%; Cycloheximide cs: 5; NS1 function inh: -11%

Results for CCCn1c(-c2ccc(F)cc2)nc2c(NC3CCN(Cc4ccccc4)CC3)nc(C)nc21 ?
FBPA Giardia inh: 2%

Results for Cc1sc(NC(=S)NC(=O)c2ccco2)c(C(N)=O)c1C ?
FBPA Giardia inh: -19%; Shiga inhibitor: 93*; LmPK inh: -5%; Cycloheximide cs: 26*

How did CC/C(Cc1ccccc1)=N/NC(=O)c1cccc(Br)c1 do in these assays?
FBPA Giardia inh: 0%; Shiga inhibitor: 47*; LmPK inh: 4%; Cycloheximide cs: 16; NS1 function inh: 1%
